Bioassay records: PubChem BioAssay, several laboratories
Rows were chosen to be rich in hits. Some 4.8% of all compounds tested hit in one or more screens of this group.
NALP1 yeast inh: blocks the NALP1 inflammasome reconstituted in yeast; S. cerevisiae NALP1/ASC/caspase-1 growth, X-gal OD620, 72 h; inhibition, % at 10 µM; 280,000 compounds, 0.61% hits; in the data active means inhibition mostly above about 24%, no sharp cut-off; inactive means mostly below about 32%
SKKanGAS inh: SKKanGAS growth inhibition; S. pyogenes SKKanGAS, kanamycin growth, BacTiter-Glo, 6 h; inhibition, % at 7.5 µM; 300,000 compounds, 1.3% hits;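 active means mean replicate score, as percent of positive control median, at least 50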;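 further: strain carries kanamycin resistance gene driven by streptokinase promoter and grows in 40 µg/ml kanamycin; loss of luminescence reflects streptokinase promoter inhibition or plain growth inhibition; 0% = median of DMSO wells and 100% = positive control at its reference dose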
TIM10 inh: growth inhibitors of TIM10 yeast strain | S. cerevisiae TIM10 strain growth, BacTiter-Glo luminescence, 24 h | inhibition, % at 10 µM | 330,000 compounds, 1.4% hits | AID 463195;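 active means inhibition of 40% or more at the single tested concentration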;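 further: wild-type TIM10 isogenic control strain grown at permissive 25 °C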
tim23-1 inh: inhibits growth of tim23-1 mutant yeast; S. cerevisiae tim23-1 growth, BacTiter-Glo luminescence, 24 h; inhibition, % at 20 µM; 330,000 compounds, 1.3% hits; AID 463212;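 active means growth inhibition of the mutant yeast at or above 50%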;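 further: temperature-sensitive mutant grown at 25 °C; plate controls were DMSO-treated mutant yeast for no effect and medium wells lacking yeast for full effect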
tim10-1 inh: tim10-1 yeast growth inhibition; 330,000 compounds, 2.2% hits; inhibition, % at 20 µM; S. cerevisiae tim10-1 ts strain growth, BacTiter-Glo, 24 h; AID 463190;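 active means inhibition of at least 40%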;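 further: mutant grown at 25 °C; 0% = DMSO wells with yeast and 100% = wells holding no yeast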
PfHsp90 set2: growth inhibition of yeast expressing Plasmodium Hsp90 | S. cerevisiae expressing PfHsp90, BacTiter-Glo ATP, 48 h; yeast lacking PDR1 and PDR3 efflux regulators | inhibition, % at 9.4 µM | 310,000 compounds, 0.32% hits | AID 504621;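 active means every replicate shows inhibition above about 80%, whatever the replicate mean, limit read from the data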;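 further: 0% = DMSO neutral controls and 100% = 20 µM radicicol positive controls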
tim23-1 confirm: confirmation of tim23-1 mutant yeast growth inhibitors; shares compounds with tim23-1 inh; S. cerevisiae tim23-1 growth, BacTiter-Glo luminescence, 24 h; inhibition, % at 20 µM; 4,400 compounds, 83% hits; AID 463218;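 active means inhibition above about 39% in either of two replicate wells at 20 µM, limit read from the data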;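 further: temperature-sensitive tim23-1 mutant grown at 25 °C; 0% = DMSO wells with yeast and 100% = medium wells without yeast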
The depositor's hits bear a star; . = not tested or not shown.

SMILES	NALP1 yeast inh	SKKanGAS inh	TIM10 inh	tim23-1 inh	tim10-1 inh	PfHsp90 set2	tim23-1 confirm
COCCNC(=O)/C(C#N)=C/c1ccc(OCc2ccccc2)cc1	-8	0	30	55*	39	-13	53*
COc1ccc(S(=O)(=O)N2CCN(Cc3cccc(OC)c3)CC2)cc1	-34	1	21	55*	25	10	43*
COc1ccc2c(c1)CC(N1CCN(C)CC1)c1cc(OC)ccc1S2 (stereo unspecified)	.	1	13	18	28	-2	.
C=COCCNC(=S)Nc1cccc(Cl)c1	-2	-5	9	3	28	1	.
COCC(=O)OCC(=O)N1N=C(c2ccc(Cl)cc2)CC1c1ccco1 (stereo unspecified)	2	-2	26	22	29	.	.
O=C(Nc1cccc(Cl)c1)ON=C1c2ccccc2-c2ccccc21	21	1	8	62*	17	-5	46*
Cc1ccccc1NC(=S)NC(=O)/C=C/c1ccco1	16	9	7	55*	21	8	36
C[n+]1c2n(c3ccccc31)N=C(c1ccc(-c3ccccc3)cc1)CS2	15	39	8	60*	-3	-54	47*
CCc1sc(C(=O)Nc2ncccc2C)cc1C	18	-6	-15	20	2	20	.
O=C(/C=C/c1ccc(Cl)cc1)c1ccc([N+](=O)[O-])o1	.	-6	34	60*	-2	.	10
COc1ccccc1C(=O)Nc1nc2ccccc2s1	21	48	35	58*	35	29	48*
CC1(C)CC(=O)C(N=Nc2cccc([N+](=O)[O-])c2)=C(O)C1	24	2	20	88*	25	-3	93*
COc1ccc(OC)c(CNC(=O)C2CCN(S(=O)(=O)N3CCCCC3)CC2)c1	-8	-10	5	8	-11	4	.
Cc1cc(NC(=O)CSc2ccc(-c3cccc([N+](=O)[O-])c3)nn2)no1	6	0	-22	-13	2	7	.
COc1ccc(/C=N/Nc2nc3ccccc3c(=O)n2-c2ccccc2)cc1OC	6	8	18	22	30	3	.
CSCCCNC(=S)Nc1ccc(N2CCOCC2)cc1N1CCOCC1	2	2	5	-2	2	-7	.
Cc1ccc(NC(=O)CSc2nc(O)cc(=O)n2C)cc1	3	40	10	16	14	11	.
Cc1ccccc1NC(=O)C1CCCN(C(=O)Nc2ccc(F)cc2)C1 (stereo unspecified)	14	-2	-5	-6	-6	-20	.
O=C(Nc1nc2ccccc2s1)C1CCCN1S(=O)(=O)c1ccc(Cl)cc1 (stereo unspecified)	22	34	7	55*	40	.	50*
CC(=O)c1ccc(OCCCN2CCCCC2)cc1	43	6	6	2	12	-10	.
CCC(=O)N1c2ccc(S(=O)(=O)N3CCCC3)cc2CC1C (stereo unspecified)	-1	1	-4	9	14	-3	.
COCCOC(=O)/C(=C\c1cc(C(C)(C)C)c(O)c(C(C)(C)C)c1)C(C)=O	2	18	33	59*	36	-26	58*
CN(C)C(=O)CSc1nnc(-c2cccs2)n1-c1ccccc1	.	-6	0	17	-1	-15	.
CCOC(=O)C1=C(N)Oc2cc(O)ccc2C1c1ccc(F)cc1F (stereo unspecified)	-15	0	23	56*	12	14	59*
CC(C)=C1C2C=CC1C(C(=O)Nc1cccc(C)c1)C2C(=O)O (stereo unspecified)	0	-4	4	17	3	23	.
SMILES	NALP1 yeast inh	SKKanGAS inh	TIM10 inh	tim23-1 inh	tim10-1 inh	PfHsp90 set2	tim23-1 confirm
Nc1nc(-c2ccc(NC(=O)c3ccco3)cc2)cs1	5	16	39	56*	35	33	70*
Cc1ccc(NS(=O)(=O)c2ccc3c(c2)NC(=O)CO3)cc1C	-1	-5	0	12	16	9	.
CC(=O)c1ccccc1NC(=O)COC(=O)/C=C/c1cccs1	.	-4	-2	12	10	.	.
CC1(C)CC2CC(C)(CN2C(=O)c2cc(-c3ccc(O)cc3)on2)C1 (stereo unspecified)	2	34	-6	53*	-36	17	48*
CCOC(=O)c1cccnc1SCc1cc(=O)n2ccccc2n1	4	7	-5	71*	17	4	65*
O=C(COC(=O)CC1CCCC1)Nc1ccc(Cl)cc1	.	.	26	62*	36	.	55*
CC(C)(C)c1ccc(O)c(N=Cc2cc(Br)ccc2O)c1	9	7	15	69*	12	1	35
N/C(=N\OC(=O)COc1ccccc1)c1cccnc1	.	0	1	5	4	7	.
Cc1ccc(S(=O)(=O)CCC(=O)OCC(=O)Nc2cc(S(=O)(=O)N3CCOCC3)ccc2Cl)cc1	.	.	.	.	.	29	.
CCN(CC)S(=O)(=O)c1ccc(S(=O)(=O)N(CC(=O)Nc2ccccc2)CC2CCCO2)cc1 (stereo unspecified)	.	-11	14	11	23	.	.
CCCOc1cccc(C(=O)N/N=C/c2coc3ccccc3c2=O)c1	3	.	5	55*	18	17	47*
CCCCS/C(N)=N/N=C/c1ccccc1O	9	13	24	58*	37	25	66*
COc1ccc(C2=NN(C(N)=S)C(c3ccco3)C2)cc1 (stereo unspecified)	8	-3	-4	6	7	-15	.
CC(C)C1Cc2c(sc3ncnc(NN)c23)CO1 (stereo unspecified)	8	7	7	52*	30	-38	27
CCC(=O)n1nc(-c2cccnc2)nc1NCc1ccc(OC)cc1	12	-3	-4	4	4	10	.
O=C(c1cc(-c2ccc(O)cc2)on1)N1CCN(c2ccccc2)CC1	16	11	21	42	28	-6	.
O=C(NC1CCCCCC1)c1c(O)nc2sccn2c1=O	.	34	37	69*	39	-10	46*
CCOc1cc(/C=N/NC(=O)Cn2nc([N+](=O)[O-])cc2C)ccc1OCc1ccc(F)cc1	2	5	3	7	14	-11	.
CC(C)CCCN1C(Nc2ccccc2)=NC[C@@H]1Cc1ccccc1	14	-1	-3	7	-12	.	.
CCC1OC(=O)C(C)C(OC2C[C@@](C)(OC)C(O)C(C)O2)C(C)C(O[C@@H]2OC(C)CC(N(C)C)C2O)[C@](C)(O)CC(C)C(=NOCOCCOC)C(C)C(O)[C@]1(C)O (stereo partly specified)	.	.	3	8	1	4	.
COc1ccc(-c2cccc(NC(=O)c3cccs3)c2)nn1	.	22	-10	62*	10	.	56*
O=C(COC(=O)c1n[nH]c2ccccc12)c1cccc(Br)c1	2	39	13	50*	30	-3	40*
Cn1c(C(=O)N[C@@H](C(=O)O)c2ccccc2)cc2cc(Cl)ccc21	-1	8	-6	6	7	-2	.
